assay: small molecules boosting NK-mediated OVCAR3 lysis – imaging, primary NK cells, calcein-AM imaging, primary screen (AID 1508625); details: OVCAR3 lysis by primary NK cells, at 5 µM; z-score: measured here: robust Z-score, single-point normalisation;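 note: compound given to NK cells 16 h before adding targets at 1.5 to 1 ratio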;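 for z-score: more negative robust z means stronger NK killing of tumor cells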

| Compound | corrected activity, negative = more killing | z-score |
| --- | --- | --- |
| Cc1c(C(=O)NC(C)C)oc2ccc(S(=O)(=O)N3CCOCC3)cc12 | -3.41% | -0.849 |
| COC(=O)c1sc(N2C(=O)C(=O)C(=C(O)c3ccc(Cl)cc3)C2c2ccc(C)cc2)nc1C (centres undefined) | -3.82% | -1.66 |
| Cc1ccc(-c2noc(-c3ccccc3F)n2)cc1 | -2.22% | -0.911 |
| Cc1cc([N+](=O)[O-])ccc1N=Cc1ccc(Br)s1 | -2.22% | -0.944 |
| Cc1sc2nc(SCC(=O)Nc3ccc(N(C)C)cc3)[nH]c(=O)c2c1C | -4.5% | -2.5 |
| COCc1cc(C)[nH]c(=O)c1C(=O)NC12CC3CC(CC(C3)C1)C2 | -5.27% | -1.57 |
| COc1cccc(C2C3=C(CCCC3=O)NC3=C2C(=O)CCC3)c1OC | -3.89% | -1.45 |

From PubChem BioAssay AID1508625 (Wald Lab, School of Medicine, Case Western Reserve …, 2021)
